Measurements from the supplement of paper PMC10849652.
Of roughly 7,900 targets only a part is listed; those with a hit were picked by preference. About 0.6% of all pairs of compound and target were hits. Unmarked numbers belong to inactive results.

Legend:
Experiment in all cases: log2 fold change, soluble protein after heating vs DMSO (PISA); higher = thermal stabilisation; K562 cells, 10 uM, 30 min; active = over 0.2 and 3.5 SD of the protein, either way, in both replicates (recomputed)
[1] = compound: NC(=O)Nc1cc(-c2cccc(F)c2)sc1C(=O)N[C@H]1CCCNC1
Method in brief: (§1)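 Soluble protein was quantified by TMTpro 16plex LC-MS/MS after channel sums were equalised. It was obtained as the supernatant after 21,000xg for 90 min from pooled aliquots of K562 cells (2×10^6 cells/mL, 10 μM compound, 30 min) heated for 3 min across 48°C-58°C and extracted in PBS with 0.5% NP-40 at 4°C. Thermal stability values are relative to control samples and come from duplicates. They are given as log2 fold changes.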

[2] = compound: NC(=O)c1cnc(N[C@@H]2CCCC[C@@H]2N)nc1Nc1cccc(-n2nccn2)c1
Method in brief: as §1

[3] = compound: NC1(c2ccc(-c3nc4ccn5c(=O)[nH]nc5c4cc3-c3ccccc3)cc2)CCC1
Method in brief: as §1

[4] = compound: NCC(=O)Nc1ccc(-n2nc(C(F)(F)F)cc2-c2ccc3c(ccc4ccccc43)c2)cc1
Method in brief: as §1

[5] = compound: Nc1ccccc1NC(=O)c1ccc(CNC(=O)OCc2cccnc2)cc1 [entinostat]
Method in brief: as §1

[6] = compound: O=C(CCCCCCC(=O)Nc1ccccc1)NO [vorinostat]
Method in brief: as §1

[7] = compound: O=C(CCCCCCNC(=O)c1cnc(N(c2ccccc2)c2ccccc2Cl)nc1)NO [citarinostat]
Method in brief: as §1

[8] = compound: O=C(O)c1ccc2c(c1)nc(Nc1cccc(Cl)c1)c1ccncc12 [silmitasertib]
Method in brief: as §1

[9] = compound: O=C1NC(=O)C(c2cnc3ccccn23)=C1c1cn2c3c(cc(F)cc13)CN(C(=O)N1CCCCC1)CC2
Method in brief: as §1

[10] = compound: c1cc(OCCN2CCCCC2)cc(-c2n[nH]c3ccc(-c4nnc[nH]4)cc23)c1
Method in brief: as §1

[11] = compound: c1cn2cc(-c3ccc4cn[nH]c4c3)nc(Nc3ccc(N4CCOCC4)cc3)c2n1 [entospletinib]
Method in brief: as §1

Sequence of UniProt P11142 (P11142 whole entry, looked up): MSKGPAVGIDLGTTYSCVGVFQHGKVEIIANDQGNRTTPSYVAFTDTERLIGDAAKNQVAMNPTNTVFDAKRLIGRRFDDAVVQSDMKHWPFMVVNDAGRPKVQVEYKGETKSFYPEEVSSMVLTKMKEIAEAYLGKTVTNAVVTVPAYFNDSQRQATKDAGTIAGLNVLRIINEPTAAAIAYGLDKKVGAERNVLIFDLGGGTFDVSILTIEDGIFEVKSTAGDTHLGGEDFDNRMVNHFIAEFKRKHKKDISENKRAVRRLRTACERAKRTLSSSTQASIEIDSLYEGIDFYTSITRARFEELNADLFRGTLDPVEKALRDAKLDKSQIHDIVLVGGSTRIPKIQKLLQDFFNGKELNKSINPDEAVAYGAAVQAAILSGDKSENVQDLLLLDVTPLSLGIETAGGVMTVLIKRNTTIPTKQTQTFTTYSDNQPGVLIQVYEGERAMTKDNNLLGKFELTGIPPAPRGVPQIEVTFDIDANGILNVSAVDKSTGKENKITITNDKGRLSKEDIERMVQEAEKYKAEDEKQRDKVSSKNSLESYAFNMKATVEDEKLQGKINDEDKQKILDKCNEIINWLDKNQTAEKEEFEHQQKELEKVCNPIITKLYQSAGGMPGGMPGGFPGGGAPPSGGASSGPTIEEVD
Sequence of UniProt P04035 (P04035 whole entry, looked up): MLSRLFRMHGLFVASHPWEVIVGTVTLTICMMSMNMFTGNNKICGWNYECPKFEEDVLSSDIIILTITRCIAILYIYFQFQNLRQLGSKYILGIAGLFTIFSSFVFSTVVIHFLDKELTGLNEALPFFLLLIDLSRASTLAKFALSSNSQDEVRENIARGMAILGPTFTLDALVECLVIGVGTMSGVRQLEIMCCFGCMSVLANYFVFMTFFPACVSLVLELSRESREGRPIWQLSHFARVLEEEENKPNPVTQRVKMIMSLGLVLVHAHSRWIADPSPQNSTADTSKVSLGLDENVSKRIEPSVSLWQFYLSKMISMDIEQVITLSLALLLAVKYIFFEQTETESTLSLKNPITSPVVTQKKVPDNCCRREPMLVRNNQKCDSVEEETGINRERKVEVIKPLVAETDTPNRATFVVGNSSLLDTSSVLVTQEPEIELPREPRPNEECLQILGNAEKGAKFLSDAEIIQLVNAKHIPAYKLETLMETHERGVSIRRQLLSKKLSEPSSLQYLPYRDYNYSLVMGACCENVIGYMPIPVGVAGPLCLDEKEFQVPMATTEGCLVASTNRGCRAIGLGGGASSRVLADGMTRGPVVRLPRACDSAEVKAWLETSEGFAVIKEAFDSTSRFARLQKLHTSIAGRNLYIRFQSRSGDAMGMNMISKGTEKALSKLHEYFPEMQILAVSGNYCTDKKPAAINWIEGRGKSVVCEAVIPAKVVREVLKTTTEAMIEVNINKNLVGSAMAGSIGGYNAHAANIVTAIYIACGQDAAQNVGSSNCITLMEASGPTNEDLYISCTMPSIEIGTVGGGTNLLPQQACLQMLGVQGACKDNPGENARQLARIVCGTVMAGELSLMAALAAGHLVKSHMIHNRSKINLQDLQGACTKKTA
Sequence of UniProt Q03014 (Q03014 whole entry, looked up): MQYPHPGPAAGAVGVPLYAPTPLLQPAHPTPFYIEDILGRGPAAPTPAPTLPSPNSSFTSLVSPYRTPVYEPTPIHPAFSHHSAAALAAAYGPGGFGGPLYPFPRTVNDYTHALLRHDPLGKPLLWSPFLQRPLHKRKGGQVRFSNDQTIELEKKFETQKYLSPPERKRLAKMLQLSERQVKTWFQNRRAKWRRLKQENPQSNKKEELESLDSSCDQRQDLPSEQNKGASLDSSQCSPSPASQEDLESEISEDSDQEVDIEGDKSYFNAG
Sequence of UniProt P63218 (P63218 whole entry, looked up): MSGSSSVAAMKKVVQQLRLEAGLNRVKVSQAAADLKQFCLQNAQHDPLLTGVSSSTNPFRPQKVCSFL
Sequence of UniProt Q9H0R8 (Q9H0R8 whole entry, looked up): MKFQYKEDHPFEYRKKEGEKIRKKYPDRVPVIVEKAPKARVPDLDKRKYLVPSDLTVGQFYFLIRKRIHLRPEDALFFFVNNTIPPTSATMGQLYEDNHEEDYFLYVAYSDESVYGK
Sequence of UniProt Q8N9F7 (Q8N9F7 whole entry, looked up): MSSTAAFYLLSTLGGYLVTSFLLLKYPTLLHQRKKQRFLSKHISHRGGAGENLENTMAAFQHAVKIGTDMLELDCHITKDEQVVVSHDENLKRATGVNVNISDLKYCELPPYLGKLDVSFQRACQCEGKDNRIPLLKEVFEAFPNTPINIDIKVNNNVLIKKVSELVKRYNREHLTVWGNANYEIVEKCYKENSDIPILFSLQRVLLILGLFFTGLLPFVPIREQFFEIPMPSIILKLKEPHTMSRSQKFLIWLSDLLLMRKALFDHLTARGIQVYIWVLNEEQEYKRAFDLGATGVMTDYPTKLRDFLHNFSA
Sequence of UniProt P36915 (P36915 whole entry, looked up): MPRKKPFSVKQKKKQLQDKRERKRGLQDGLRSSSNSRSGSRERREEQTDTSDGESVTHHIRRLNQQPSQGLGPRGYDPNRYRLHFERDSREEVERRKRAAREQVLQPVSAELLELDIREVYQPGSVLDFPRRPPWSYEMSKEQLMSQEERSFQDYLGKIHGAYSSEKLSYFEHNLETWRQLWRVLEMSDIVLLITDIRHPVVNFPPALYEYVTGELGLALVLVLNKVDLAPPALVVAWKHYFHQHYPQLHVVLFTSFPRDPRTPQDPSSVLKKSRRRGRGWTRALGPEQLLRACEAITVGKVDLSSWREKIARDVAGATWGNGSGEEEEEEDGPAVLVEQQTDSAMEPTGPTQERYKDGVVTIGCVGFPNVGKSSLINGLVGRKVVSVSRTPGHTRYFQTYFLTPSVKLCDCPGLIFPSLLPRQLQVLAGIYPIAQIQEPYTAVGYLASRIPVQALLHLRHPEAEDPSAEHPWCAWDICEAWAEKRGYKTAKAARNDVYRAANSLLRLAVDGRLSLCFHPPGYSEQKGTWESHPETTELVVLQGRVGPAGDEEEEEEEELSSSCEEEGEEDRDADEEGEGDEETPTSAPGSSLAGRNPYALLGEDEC
Sequence of UniProt Q02790 (Q02790 whole entry, looked up): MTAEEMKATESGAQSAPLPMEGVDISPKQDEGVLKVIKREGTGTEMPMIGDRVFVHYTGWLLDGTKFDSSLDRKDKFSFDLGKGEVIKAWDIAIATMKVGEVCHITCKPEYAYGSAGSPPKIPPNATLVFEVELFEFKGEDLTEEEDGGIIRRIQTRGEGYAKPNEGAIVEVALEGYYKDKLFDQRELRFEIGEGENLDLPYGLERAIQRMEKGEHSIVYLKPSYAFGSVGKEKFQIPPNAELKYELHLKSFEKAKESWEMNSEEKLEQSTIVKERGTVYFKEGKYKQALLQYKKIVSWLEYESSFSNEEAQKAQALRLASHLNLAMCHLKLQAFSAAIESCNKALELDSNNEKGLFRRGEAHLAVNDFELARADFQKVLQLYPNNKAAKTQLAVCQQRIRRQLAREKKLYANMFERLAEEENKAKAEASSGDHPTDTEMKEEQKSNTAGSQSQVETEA
Sequence of UniProt O15117 (O15117 whole entry, looked up): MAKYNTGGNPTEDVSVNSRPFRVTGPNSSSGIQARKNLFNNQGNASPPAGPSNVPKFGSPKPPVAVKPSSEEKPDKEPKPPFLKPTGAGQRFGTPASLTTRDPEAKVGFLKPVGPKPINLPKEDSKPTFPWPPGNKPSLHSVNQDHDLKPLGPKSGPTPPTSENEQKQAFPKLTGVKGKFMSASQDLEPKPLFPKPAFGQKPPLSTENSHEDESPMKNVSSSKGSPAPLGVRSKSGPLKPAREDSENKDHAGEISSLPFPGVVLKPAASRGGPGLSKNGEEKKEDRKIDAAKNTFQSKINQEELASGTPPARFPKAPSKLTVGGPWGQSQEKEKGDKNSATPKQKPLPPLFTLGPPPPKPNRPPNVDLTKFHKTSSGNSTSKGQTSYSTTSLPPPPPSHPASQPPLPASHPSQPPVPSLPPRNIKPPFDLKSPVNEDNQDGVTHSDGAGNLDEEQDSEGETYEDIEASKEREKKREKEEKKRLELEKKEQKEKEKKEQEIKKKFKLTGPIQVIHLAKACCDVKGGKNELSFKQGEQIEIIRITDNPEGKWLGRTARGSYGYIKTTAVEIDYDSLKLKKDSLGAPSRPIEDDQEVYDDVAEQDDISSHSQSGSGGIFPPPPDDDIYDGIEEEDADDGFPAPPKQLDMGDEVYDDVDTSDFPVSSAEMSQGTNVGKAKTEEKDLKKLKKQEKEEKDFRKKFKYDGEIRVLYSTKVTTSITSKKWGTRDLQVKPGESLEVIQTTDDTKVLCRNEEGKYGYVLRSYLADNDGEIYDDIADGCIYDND
Sequence of UniProt P13807 (P13807 whole entry, looked up): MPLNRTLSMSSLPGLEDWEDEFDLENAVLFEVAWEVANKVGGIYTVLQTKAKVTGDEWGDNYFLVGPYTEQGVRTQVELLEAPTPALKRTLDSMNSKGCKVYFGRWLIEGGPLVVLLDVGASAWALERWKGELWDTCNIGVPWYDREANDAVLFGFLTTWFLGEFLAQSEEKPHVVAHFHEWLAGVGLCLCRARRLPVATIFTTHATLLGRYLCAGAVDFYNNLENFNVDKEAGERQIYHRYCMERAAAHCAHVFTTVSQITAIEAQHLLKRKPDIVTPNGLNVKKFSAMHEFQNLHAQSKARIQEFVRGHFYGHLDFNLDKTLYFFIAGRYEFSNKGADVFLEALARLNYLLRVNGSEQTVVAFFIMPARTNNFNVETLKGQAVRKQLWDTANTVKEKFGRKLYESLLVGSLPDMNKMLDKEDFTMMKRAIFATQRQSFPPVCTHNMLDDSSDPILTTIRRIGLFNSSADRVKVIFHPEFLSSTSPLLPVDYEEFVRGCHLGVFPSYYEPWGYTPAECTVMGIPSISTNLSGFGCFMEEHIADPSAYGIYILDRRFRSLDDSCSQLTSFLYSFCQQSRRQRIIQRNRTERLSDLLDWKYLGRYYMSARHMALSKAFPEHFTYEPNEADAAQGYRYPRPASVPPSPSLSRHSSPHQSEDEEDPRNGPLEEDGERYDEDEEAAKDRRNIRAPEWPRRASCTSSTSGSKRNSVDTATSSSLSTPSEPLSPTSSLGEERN

| Target | log2 fold change [1] | log2 fold change [2] | log2 fold change [3] | log2 fold change [4] | log2 fold change [5] | log2 fold change [6] | log2 fold change [7] | log2 fold change [8] | log2 fold change [9] | log2 fold change [10] | log2 fold change [11] |
| --- | --- | --- | --- | --- | --- | --- | --- | --- | --- | --- | --- |
| HMGCR isoform 3 (UniProt P04035) | 0.184 | -0.115 | 0.048 | -0.022 | 0.082 | -0.019 | -0.175 | -0.08 | 0.15 | 0.081 | -0.29 |
| GCSH (UniProt P23434) | 0.027 | 0.037 | 0.073 | 0.027 | -0.049 | 0.057 | 0.022 | 0.193 | -0.144 | -0.04 | 0.037 |
| GABARAPL1 isoform 2 (UniProt Q9H0R8) | -0.051 | -0.13 | -0.252 (active) | -0.134 | -0.009 | -0.028 | 0.038 | -0.083 | -0.049 | 0.021 | -0.041 |
| GEMIN6 (UniProt Q8WXD5) | 0.066 | 0.015 | -0.108 | 0.099 | -0.005 | -0.04 | -0.12 | 0.015 | -0.139 | -0.106 | 0.082 |
| GHDC (UniProt Q8N2G8) | -0.021 | 0.013 | 0.005 | -0.018 | 0.004 | -0.023 | 0.045 | 0.001 | -0.045 | -0.03 | 0.038 |
| FKBP4 (UniProt Q02790) | 0.005 | -0.071 | -0.114 | -0.053 | 0.039 | 0.035 | 0.072 | 0.01 | -0.02 | -0.029 | -0.019 |
| GYS1 (UniProt P13807) | -0.05 | -0.027 | 0.05 | 0.091 | -0.077 | -0.125 | -0.103 | 0.05 | -0.002 | -0.301 | 0.782 (active) |
| HHEX (UniProt Q03014) | 0.04 | 0.084 | -0.054 | 0.568 (active) | 0.045 | 0.012 | 0.029 | -0.018 | 0.006 | -0.016 | -0.076 |
| GSR (UniProt P00390) | 0.008 | -0.046 | 0 | -0.03 | -0.011 | 0.019 | 0.028 | -0.027 | -0.023 | 0.018 | -0.047 |
| HAX1 (UniProt O00165) | -0.106 | -0.165 | -0.174 | -0.06 | 0.021 | 0.115 | -0.019 | -0.032 | 0.036 | -0.074 | 0.028 |
| GNG5 (UniProt P63218) | -0.029 | 0.071 | 0.056 | 0.086 | 0.082 | -0.127 | -0.021 | 0.017 | -0.156 | -0.057 | 0.062 |
| HMOX2 (UniProt P30519) | -0.022 | -0.028 | -0.094 | -0.026 | 0.018 | 0.029 | 0.023 | 0 | 0.013 | -0.03 | 0.014 |
| GLCCI1 (UniProt Q86VQ1) | -0.12 | 0.03 | -0.024 | 0.102 | 0.056 | 0.158 | 0.002 | -0.042 | 0.01 | -0.088 | 0.007 |
| FYB1 isoform 3 (UniProt O15117) | -0.045 | 0.007 | 0.017 | 0.02 | 0.025 | -0.02 | 0.093 | -0.097 | -0.037 | -0.002 | 0.036 |
| GPKOW (UniProt Q92917) | -0.014 | 0 | -0.096 | -0.216 | 0.042 | 0.122 | 0.048 | -0.078 | -0.061 | -0.01 | -0.025 |
| FRA10AC1 isoform 3 (UniProt Q70Z53) | -0.069 | 0.114 | -0.121 | -0.077 | 0.019 | 0.065 | 0.08 | 0.129 | -0.091 | -0.232 | -0.003 |
| GDPD1 (UniProt Q8N9F7) | -0.024 | 0.144 | 0.067 | 0.003 | -0.011 | -0.141 | 0.051 | -0.039 | 0.096 | -0.038 | 0.04 |
| GLIPR2 (UniProt Q9H4G4) | -0.038 | -0.058 | -0.101 | -0.071 | 0.058 | 0.032 | -0.029 | 0.112 | -0.017 | -0.037 | 0.055 |
| HBZ (UniProt P02008) | 0.03 | -0.042 | 0 | 0.026 | 0.059 | -0.022 | 0.027 | -0.019 | -0.055 | -0.018 | 0.009 |
| FBXO3 (UniProt Q9UK99) | -0.034 | -0.013 | -0.202 | -0.013 | -0.039 | 0.011 | 0.016 | -0.003 | 0.001 | -0.12 | 0.013 |
| GTF2H3 (UniProt Q13889) | -0.133 | -0.152 | 0.12 | -0.063 | 0.141 | 0.037 | -0.049 | -0.004 | -0.041 | -0.015 | 0.087 |
| FLNA (UniProt P21333) | -0.069 | -0.069 | -0.093 | -0.072 | 0.042 | 0.061 | 0.062 | 0.11 | -0.002 | -0.032 | 0.062 |
| FMC1 (UniProt Q96HJ9) | 0.01 | -0.044 | -0.011 | 0.013 | -0.042 | -0.054 | 0.044 | 0.006 | -0.012 | -0.053 | 0 |
| GNL1 (UniProt P36915) | -0.045 | -0.071 | -0.114 | -0.019 | 0.001 | 0.008 | 0.022 | -0.021 | -0.005 | -0.011 | 0.028 |
| HSPA8 (UniProt P11142) | -0.006 | 0.011 | 0.018 | 0.012 | -0.009 | -0.01 | -0.026 | -0.015 | 0.003 | -0.034 | 0.043 |
| GPX4 (UniProt P36969) | -0.006 | 0.079 | -0.052 | 0.032 | -0.107 | -0.082 | -0.391 (active) | 0.004 | -0.006 | -0.049 | 0.02 |
| HIKESHI (UniProt Q53FT3) | 0 | -0.045 | -0.046 | -0.053 | -0.003 | -0.05 | 0.021 | 0.002 | 0.026 | -0.056 | 0.088 |
